Measured values: PubChem BioAssay (NCATS)
Records with an inconclusive call do not appear. Where a call stands in place of a potency, no number is given. Activity calls are given as the source filed them. Unless noted, calls follow the shape of the dose curve; as a rule, active = well fitted curve in the direction sought with a large enough effect; inconclusive = small, poorly fitted or top-dose-only effect, or another doubt; inactive = no such curve, though single readings can be large; an effect the other way counts as inactive or inconclusive.

Assays:
[1] = Cell Viability - NIH 3T3 (AID 541); conditions: NIH 3T3 cell viability, qHTS; activity change, negative = cytotoxicity: at 92.2 µM (top of the series);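 also: cells exposed to compound for 40 hours; nearly all actives have a fitted effect of over 25% in size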
How it was run: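 Cells seeded at 1000/well, rested 5 hr at 37 °C, then dosed and incubated 40 hr at 37 °C. CellTiter-Glo added, 20 min room temperature, luminescence read. AC50 by Hill fit.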

[2] = Cell Viability - SH-SY5Y (AID 544); conditions: SH-SY5Y neuroblastoma cell viability; viability change, negative = cytotoxic: at 92.2 µM (top of the series);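 also: cells exposed to compound for 40 hours; nearly all actives have a fitted effect of over 55% in size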
How it was run: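 Cells were plated at 1500 per well and allowed 5 hr at 37 °C. Compounds were added across a concentration range and incubated 40 hr at 37 °C. CellTiter-Glo was added for 20 min at room temperature before luminescence reading.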

[3] = Cell Viability - LYMP2-001 (AID 921); also: nearly all actives have a fitted effect of over 70% in size
How it was run: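 Cellular ATP loss read by luciferase luminescence after 24 h compound exposure at 37 C in complete medium. LYMP2-001 lymphoblastoid cells, 2500/well; qHTS concentration-response data fitted with Hill equation for AC50.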

[4] = Cell Viability - LYMP1-003 - Assay at 40 hr (AID 964); also: nearly all actives have a fitted effect of over 60% in size
How it was run: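 Luminescent ATP signal (CellTiter-Glo) served as the viability read-out after 40 hr compound treatment of human lymphoblastoid LYMP1-003 cells at 37 C. Decreases in ATP were fitted with the Hill equation to give AC50.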

[5] = Cell Viability - LYMP2-004 (AID 966); also: nearly all actives have a fitted effect of over 65% in size
How it was run: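 qHTS cytotoxicity: human lymphoblastoid line, 24 hr compound treatment, 37 C, complete medium. Viability read as cellular ATP via luciferase luminescence; tetraoctylammonium bromide served as positive control.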

[6] = Cell Viability - LYMP2-015 (AID 971); also: nearly all actives have a fitted effect of over 55% in size
How it was run: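 Cells are seeded at 2500 per well and incubated 5 hr at 37 C. Compounds are added across a concentration series for 24 hr at 37 C. CellTiter-Glo is added, and luminescence is read after 30 min at room temperature.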

[7] = Cell Viability - LYMP2-017 (AID 972); also: nearly all actives have a fitted effect of over 55% in size
How it was run: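 Cytotoxicity is scored as a concentration-dependent drop in cellular ATP in a human lymphoblastoid line after 24 hr treatment at 37 C. Values are AC50s from Hill-equation modelling.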

[8] = Cell Viability - LYMP2-025 (AID 976)
How it was run: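 Acute cytotoxicity is scored as a concentration-dependent fall in intracellular ATP, measured by luciferase luminescence, in human lymphoblastoid LYMP2-025 cells exposed to compound for 24 hours at 37 C. AC50 values come from standard Hill fits.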

[9] = Cell Viability - LYMP2-006 (AID 978); also: nearly all actives have a fitted effect of over 60% in size
How it was run: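 Potency values are Hill-fit AC50s for decreases in intracellular ATP (CellTiter-Glo luminescence). LYMP2-006 lymphoblastoid cells, 2500 per well, were exposed to compound in complete culture medium for 24 hr at 37 C.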

[10] = Cell Viability - LYMP2-010 (AID 981); also: nearly all actives have a fitted effect of over 55% in size
How it was run: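 Steps: seed 2500 LYMP2-010 cells per well; incubate 5 hr at 37 C; add compound; incubate 24 hr at 37 C; add CellTiter-Glo, wait 30 min at room temperature; read luminescence. Concentration-response fitted to Hill equation for AC50.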

[11] = Cell Viability - LYMP2-012 (AID 982)
[12] = Cell Viability - LYMP2-014 (AID 983); also: nearly all actives have a fitted effect of over 50% in size
How it was run: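 Cells are plated at 2500/well and left 5 hr at 37 C. Compounds are added across a concentration range and incubated 24 hr at 37 C in complete medium. CellTiter-Glo is added, and luminescence is read after 30 min at room temperature.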

[13] = Cell Viability - LYMP2-022 (AID 987); also: nearly all actives have a fitted effect of over 55% in size
How it was run: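 Cells were seeded at 2500 per well, rested 5 hr at 37 C, and treated with titrated compounds for 24 hr at 37 C. Cellular ATP was then quantified by luciferase luminescence, and AC50 values were derived from Hill-modelled concentration-response curves.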

[14] = qHTS assay for small molecule agonists of retinoid X receptor alpha signaling (AID 588544; calls by dose curve); conditions: HEK293T RXRa-UAS-bla, beta-lactamase reporter, 18 h; 530 nm emission
[15] = biological target: Retinoic acid receptor RXR-alpha (Homo sapiens) (UniProt P19793); assay: as above
[16] = biological target: Thyroid hormone receptor beta (Homo sapiens) (UniProt P10828); assay: qHTS assay for small molecule agonists of thyroid hormone receptor beta signaling (AID 588545; calls by dose curve)
How it was run: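 Cells (2500/well) were seeded, incubated 4 hrs at 37 C, dosed with a compound series, incubated 18 hrs, loaded with CCF4 dye for 2 hrs at RT, then read for fluorescence. Data were scaled between DMSO (0%) and 10 nM T3 (100%).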

[17] = qHTS assay for small molecule antagonists of retinoid X receptor alpha signaling (AID 588546; active = well fitted inhibition curve with a large enough effect in the signal ratio, with a control signal flat, not every such curve was filed as active; the % refers to the signal ratio;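 also: cells stimulated with 9-cis-retinoic acid as agonist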); conditions: HEK293T RXRa-UAS-bla, beta-lactamase ratio, antagonist mode; measured here: W530 green channel, cytotoxicity proxy
How it was run: (§1)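 Beta-lactamase reporter inhibition, read as CCF4 fluorescence ratio (ex 405, em 460/530 nm) after 2 h at RT. HEK293T UAS-bla cells, 2500/well, were stimulated with 9-cis-RA at 500 or 100 nM final alongside test compound for 18 h at 37 C.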

[18] = biological target: Retinoic acid receptor RXR-alpha (Homo sapiens) (UniProt P19793); assay: as above; conditions: HEK293T RXRa-UAS-bla, beta-lactamase ratio, antagonist mode
How it was run: as §1

[19] = biological target: Thyroid hormone receptor beta (Homo sapiens) (UniProt P10828); assay: qHTS assay for small molecule antagonists of thyroid hormone receptor beta signaling (AID 588547; active = well fitted inhibition curve with a large enough effect in the signal ratio, with a control signal flat, not every such curve was filed as active; the % refers to the signal ratio;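 also: cells stimulated with 0.4 nM T3 agonist during compound exposure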); conditions: TR-UAS-bla HEK293, beta-lactamase ratio, antagonist mode, 18 h
How it was run: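 Inhibition of T3-driven (0.4nM final) beta-lactamase reporter activity was measured over 0.59 nM to 92 uM compound after 18 h at 37 C. The cells were GripTite HEK293 TR-UAS-bla in charcoal/dextran-stripped serum, with CCF4 ratio read-out and IC50 from Hill fits.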

[20] = biological target: Voltage-gated inwardly rectifying potassium channel KCNH2 (Homo sapiens) (UniProt Q12809); assay: qHTS Assay for Small Molecule Inhibitors of the Human hERG Channel Activity (AID 588834);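 also: lower thallium flux fluorescence means stronger hERG block; nearly all actives have a fitted effect of over 50% in size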; also: potency is read from the fitted curve at half-maximal effect
How it was run: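 hERG block measured as reduced thallium-dye (FluxOR) fluorescence after stimulation buffer addition, read over 2 min. Cells were hERG-BacMam-transduced U2OS exposed to compound ~10 min […]; concentration-response fitted with Hill equation for AC50.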

Chain of Thyroid hormone receptor beta (Homo sapiens) (P10828 whole entry, looked up): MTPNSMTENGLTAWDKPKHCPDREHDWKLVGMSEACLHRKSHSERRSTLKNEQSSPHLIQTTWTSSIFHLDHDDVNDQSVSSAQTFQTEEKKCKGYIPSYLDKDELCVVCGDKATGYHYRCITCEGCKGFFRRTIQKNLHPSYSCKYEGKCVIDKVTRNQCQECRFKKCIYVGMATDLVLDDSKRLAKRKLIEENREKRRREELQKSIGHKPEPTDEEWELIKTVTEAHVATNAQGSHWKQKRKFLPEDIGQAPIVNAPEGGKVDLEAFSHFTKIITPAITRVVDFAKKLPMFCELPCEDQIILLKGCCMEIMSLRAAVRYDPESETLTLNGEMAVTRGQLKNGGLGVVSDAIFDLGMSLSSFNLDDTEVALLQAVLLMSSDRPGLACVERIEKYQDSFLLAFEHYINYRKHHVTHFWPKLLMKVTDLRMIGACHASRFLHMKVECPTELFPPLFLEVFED
Chain of Voltage-gated inwardly rectifying potassium channel KCNH2 (Homo sapiens) (Q12809 whole entry, looked up): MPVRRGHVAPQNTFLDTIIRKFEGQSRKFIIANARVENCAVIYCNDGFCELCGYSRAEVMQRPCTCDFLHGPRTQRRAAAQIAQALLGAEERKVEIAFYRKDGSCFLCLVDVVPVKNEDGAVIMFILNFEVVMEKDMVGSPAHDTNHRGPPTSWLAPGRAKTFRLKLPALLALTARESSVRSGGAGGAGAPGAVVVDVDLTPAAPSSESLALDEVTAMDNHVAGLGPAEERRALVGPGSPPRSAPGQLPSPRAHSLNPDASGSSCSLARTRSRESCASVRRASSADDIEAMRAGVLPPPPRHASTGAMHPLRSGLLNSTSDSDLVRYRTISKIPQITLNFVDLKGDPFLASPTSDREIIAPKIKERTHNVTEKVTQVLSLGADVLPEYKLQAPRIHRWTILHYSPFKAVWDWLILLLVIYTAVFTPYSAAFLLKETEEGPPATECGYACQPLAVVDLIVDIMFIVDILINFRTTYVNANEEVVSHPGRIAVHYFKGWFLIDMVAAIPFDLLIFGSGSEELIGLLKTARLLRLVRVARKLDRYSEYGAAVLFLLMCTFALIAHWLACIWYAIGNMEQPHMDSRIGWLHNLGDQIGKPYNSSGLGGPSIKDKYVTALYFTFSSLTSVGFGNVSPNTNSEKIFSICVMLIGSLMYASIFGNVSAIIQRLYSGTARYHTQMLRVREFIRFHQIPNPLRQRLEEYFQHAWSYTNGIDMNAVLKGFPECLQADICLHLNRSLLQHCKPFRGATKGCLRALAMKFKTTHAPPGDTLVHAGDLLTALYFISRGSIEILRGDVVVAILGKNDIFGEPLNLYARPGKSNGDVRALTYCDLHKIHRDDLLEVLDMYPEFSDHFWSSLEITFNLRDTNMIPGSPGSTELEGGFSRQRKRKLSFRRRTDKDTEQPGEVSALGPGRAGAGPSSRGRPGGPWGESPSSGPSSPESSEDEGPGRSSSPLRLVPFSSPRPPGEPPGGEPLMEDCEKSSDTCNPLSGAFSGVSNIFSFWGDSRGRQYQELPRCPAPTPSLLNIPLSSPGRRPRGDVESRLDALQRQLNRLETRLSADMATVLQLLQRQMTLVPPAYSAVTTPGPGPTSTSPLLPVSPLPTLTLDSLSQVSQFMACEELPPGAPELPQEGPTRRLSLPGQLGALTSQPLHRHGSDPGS
Chain of Retinoic acid receptor RXR-alpha (Homo sapiens) (P19793 whole entry, looked up): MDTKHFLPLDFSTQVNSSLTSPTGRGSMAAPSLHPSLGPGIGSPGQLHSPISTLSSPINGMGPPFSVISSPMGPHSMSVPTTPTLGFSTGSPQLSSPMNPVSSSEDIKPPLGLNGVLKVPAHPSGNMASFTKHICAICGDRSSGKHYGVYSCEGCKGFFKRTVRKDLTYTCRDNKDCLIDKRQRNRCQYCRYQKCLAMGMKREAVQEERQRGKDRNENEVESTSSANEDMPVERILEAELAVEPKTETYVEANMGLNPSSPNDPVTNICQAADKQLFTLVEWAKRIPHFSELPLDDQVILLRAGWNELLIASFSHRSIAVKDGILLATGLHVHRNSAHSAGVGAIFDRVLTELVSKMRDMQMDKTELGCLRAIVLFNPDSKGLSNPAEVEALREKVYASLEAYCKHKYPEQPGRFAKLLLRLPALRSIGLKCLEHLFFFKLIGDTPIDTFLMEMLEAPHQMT

Compound | Potency [1] | Potency [2] | Potency [3] | Potency [4] | Potency [5] | Potency [6] | Potency [7] | Potency [8] | Potency [9] | Potency [10] | Potency [11] | Potency [12] | Potency [13] | max response [14] [%] | outcome [15] | Potency [16] | max response [17] [%] | max response [18] | activity change % (negative = inhibition) [19] | Potency [20]
Cc1ccc([N+](=O)[O-])cc1 | inactive | inactive | inactive | inactive | inactive | inactive | inactive | inactive | inactive | inactive | inactive | inactive | inactive | -18.4 | inactive | inactive | 1.21 | 4.07% (inactive) | 0.221% (inactive) | inactive
Clc1ccc(C(Cl)(Cl)Cl)cc1Cl | inactive | inactive | inactive | inactive | inactive | inactive | inactive | – | inactive | inactive | inactive | inactive | inactive | -3.09 | inactive | – | -6.09 | -3.13% (inactive) | – | 11.2 µM (active)
O=S(=O)(O)F | inactive | inactive | inactive | inactive | inactive | inactive | inactive | inactive | inactive | inactive | inactive | inactive | inactive | -13.3 | inactive | inactive | -2.92 | 39.7% (inactive) | 10% (inactive) | inactive
Clc1ccc(C(Cl)(Cl)Cl)c(Cl)c1 | inactive | inactive | inactive | inactive | inactive | inactive | inactive | inactive | inactive | inactive | inactive | inactive | inactive | -5.84 | inactive | inactive | -9.41 | 8.02% (inactive) | 16.5% (inactive) | –
O=[N+]([O-])c1ccccc1-c1ccccc1 | inactive | inactive | inactive | inactive | – | inactive | inactive | inactive | inactive | inactive | inactive | inactive | inactive | -6.95 | inactive | inactive | -2.63 | 0.902% (inactive) | -0.648% (inactive) | –
ClC(Br)Br | inactive | inactive | inactive | inactive | inactive | inactive | inactive | inactive | inactive | inactive | inactive | inactive | inactive | -3.88 | inactive | inactive | -8.78 | 0.0478% (inactive) | 16% (inactive) | inactive
CCCCCCCCCCCOC(=O)c1ccccc1C(=O)OCCCCCCCCCCC | inactive | inactive | inactive | inactive | inactive | inactive | inactive | inactive | inactive | inactive | inactive | inactive | inactive | -1.51 | inactive | inactive | 5.25 | -3.34% (inactive) | – | inactive
O=NN1CCCCC1 | inactive | inactive | inactive | inactive | inactive | inactive | inactive | inactive | inactive | inactive | inactive | inactive | inactive | 5.16 | inactive | inactive | -1.5 | 14.4% (inactive) | 8.23% (inactive) | inactive
Nc1ccc2ccccc2c1 | inactive | inactive | inactive | inactive | inactive | inactive | inactive | inactive | inactive | inactive | inactive | inactive | inactive | -8.86 | inactive | inactive | -4.26 | -0.227% (inactive) | -16.4% (inactive) | inactive
S=c1[nH]c2ccccc2[nH]1 | inactive | inactive | inactive | inactive | inactive | inactive | inactive | inactive | inactive | inactive | inactive | inactive | inactive | 8.12 | inactive | inactive | -17.8 | 5.37% (inactive) | -0.89% (inactive) | inactive
OCCBr | inactive | inactive | inactive | inactive | inactive | inactive | inactive | inactive | inactive | inactive | inactive | inactive | inactive | 1.51 | inactive | inactive | 8.33 | 2.44% (inactive) | – | inactive
C=CCc1cc(OC)c2c(c1)OCO2 | inactive | inactive | inactive | inactive | inactive | inactive | inactive | inactive | inactive | inactive | inactive | inactive | inactive | -17.2 | inactive | inactive | -4.92 | 9.86% (inactive) | 4.98% (inactive) | inactive
CCC#N | inactive | inactive | inactive | inactive | inactive | inactive | inactive | inactive | inactive | inactive | inactive | inactive | inactive | 3.48 | inactive | inactive | 15.9 | 10.5% (inactive) | -12.3% (inactive) | inactive
